The results in this text go back to paper PMC5540273 (PLoS ONE, 2017).

Among the test systems are RIOK1; RIOK2; RIOK3; RIPK1; RIPK2; RIPK4; RIPK5; ROCK1; ROCK2; ROS1.
Common to all, as to conditions: concentration: 1 μM, replicates: in singlicate; n = 1
Assay [1] has as its system RPS6KA4(Kin.Dom.1-N-terminal).
The test system of assay [2] is RPS6KA4(Kin.Dom.2-C-terminal).
The test system of assay [3] is RPS6KA5(Kin.Dom.1-N-terminal).
Assay [4] deals with RPS6KA5(Kin.Dom.2-C-terminal).
The test system of assay [5] is T1, RSK1(Kin.Dom.1-N-terminal).
T1 construct: gene RPS6KA1

Assay [6] deals with T2, RSK1(Kin.Dom.2-C-terminal).
T2 construct: gene RPS6KA1

For assay [7], the system named is T3, RSK2(Kin.Dom.1-N-terminal).
T3 construct: gene RPS6KA3

Assay [8] has as its system T4, RSK2(Kin.Dom.2-C-terminal).
T4 construct: gene RPS6KA3

The subject of assay [9] is T5, RSK3(Kin.Dom.1-N-terminal).
T5 construct: gene RPS6KA2

Assay [10] concerns T6, RSK3(Kin.Dom.2-C-terminal).
T6 construct: gene RPS6KA2
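Also: KINOMEscan kinase panel screen.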

`COc1cccc(-c2ccc3c(NC(=O)C4CC4)n[nH]c3n2)c1` [SB-710903]: the “%Inh” value in the assay with RIOK1 is 38%; in the assay with RIOK2 it was 0%; in the assay on RIOK3 it was 0%; in the assay on RIPK1 it was 99.5%; in the assay with RIPK2, 15%; in the assay with RIPK4, 27%. Further, the “%Inh” value amounted to 1% in the assay with RIPK5; 38% with ROCK1; 49% in the assay with ROCK2; 0% in the assay on ROS1; 2% in [1]; 0% in assay [2]. The “%Inh” value in assay [3] stood at 20%; in assay [4] it was 12%; in [5], 20%; in [6], 0%; in assay [7], 0%; in [8], 22%. Also, the “%Inh” value came out at 6% in [9] and 1% in assay [10].

With `CC(=O)Nc1nc2cnc(Nc3cc(NC(=O)c4cccc(C5(C#N)CC5)c4Cl)ccc3C)nc2s1`, the “%Inh” value is on record as 15% in the assay on RIOK1; 5% in the assay with RIOK2; 3% in the assay with RIOK3; 2% with RIPK1; 0% in the assay on RIPK2; 0% in the assay on RIPK4. The “%Inh” value in the assay on RIPK5 is listed as 15%; in the assay on ROCK1, 5%; in the assay with ROCK2 it was 0%; in the assay on ROS1, 0%; in assay [1], 0%; in assay [2], 0%. In addition, the “%Inh” value in [3] is recorded as 14%; in assay [4], 5%; in [5] it was 0%; in [6] it was 25%; in [7], 0%; in assay [8], 0%. In addition, the “%Inh” value in assay [9] came out at 0%; in assay [10], 10%.

On to `COc1cccc(C(=O)Nc2cccc(Oc3ccc4nc(NC(=O)C5CC5)cn4n3)c2)c1`, for which the “%Inh” value with RIOK1 was found to be 55%; in the assay with RIOK2, 0%; in the assay with RIOK3 it was 39%; with RIPK1 it was 20%; with RIPK2, 50%; in the assay with RIPK4 it was 0%. For the same molecule, the “%Inh” value in the assay with RIPK5 was determined as 0%; with ROCK1, 0%; in the assay on ROCK2, 0%; in the assay with ROS1, 0%; in assay [1] it was 40%; in assay [2], 10%. The “%Inh” value came to 0% in [3]; 19% in assay [4]; 0% in assay [5]; 12% in assay [6]; 9% in assay [7]; 0% in [8]. For the same molecule, the entries for the “%Inh” value in [9] and in assay [10] were 5% and 1%, respectively.

For `c1ccc(-c2n[nH]cc2Nc2ccnc3ccccc23)nc1` [GW694077], the “%Inh” value was 99.2% in the assay with RIOK1; 86% in the assay on RIOK2; 100% in the assay with RIOK3; 0% in the assay with RIPK1; 11% in the assay on RIPK2; 96.4% in the assay with RIPK4. Moreover, the “%Inh” value is given as 85% in the assay on RIPK5; 98.2% in the assay with ROCK1; 97.8% in the assay with ROCK2; 9% with ROS1; 3% in assay [1]; 56% in [2]. Moreover, the “%Inh” value in assay [3] is 5%; in assay [4], 56%; in assay [5], 19%; in assay [6] it was 16%; in [7], 27%; in assay [8], 24%. The figures for the “%Inh” value in assay [9] and in assay [10] were 0% and 30%, respectively.

Take `O=C(O)C(F)(F)F.O=C(O)C(F)(F)F.O=c1[nH]ccc2nc(N[C@@H]3CCCNC3)nc(Nc3ccc(S(=O)(=O)N4CCOCC4)cc3)c12` [GSK2177277]: the “%Inh” value with RIOK1 was 100%; in the assay on RIOK2, 65%; in the assay with RIOK3 it was 82%; with RIPK1 it was 0%; in the assay on RIPK2, 0%; in the assay with RIPK4, 95.9%. In addition, the “%Inh” value is given as 98.3% in the assay on RIPK5; 99.6% in the assay on ROCK1; 92.8% with ROCK2; 71% in the assay on ROS1; 98.7% in assay [1]; 98.5% in assay [2]. The “%Inh” value is recorded as 77% in assay [3]; 74% in assay [4]; 96% in assay [5]; 75% in assay [6]; 99.7% in assay [7]; 11% in [8]. In addition, the “%Inh” value is 99.3% in assay [9] and 90.2% in assay [10].

On to `CCCCc1nn2ncccc2c1-c1ccnc(Nc2ccc(N3CCN(C)CC3)cc2)n1` [GW684941], for which the “%Inh” value in the assay on RIOK1 turned out to be 52%; in the assay on RIOK2, 44%; with RIOK3, 49%; in the assay on RIPK1, 22%; with RIPK2, 74%; with RIPK4, 29%. Further, the “%Inh” value is recorded as 56% with RIPK5; 32% in the assay on ROCK1; 30% in the assay with ROCK2; 71% in the assay with ROS1; 8% in [1]; 0% in assay [2]. Further, the “%Inh” value was 0% in [3]; 43% in assay [4]; 0% in assay [5]; 31% in assay [6]; 71% in [7]; 20% in assay [8]. For the same molecule, the “%Inh” value amounted to 5% in [9] and 0% in [10].

As for `Cl.c1ccc(-c2ccc3c(Nc4ccc5[nH]ncc5c4)ccnc3c2)nc1` [GW440137], the “%Inh” value with RIOK1 is 32%; in the assay on RIOK2, 11%; in the assay on RIOK3 it was 32%; in the assay with RIPK1, 6%; with RIPK2, 75%; with RIPK4, 23%. Further, the “%Inh” value in the assay with RIPK5 was 4%; in the assay on ROCK1, 10%; with ROCK2, 35%; in the assay with ROS1 it was 0%; in assay [1], 0%; in assay [2] it was 0%. Also, the “%Inh” value in assay [3] was determined as 2%; in assay [4] it was 34%; in assay [5] it was 20%; in assay [6], 6%; in assay [7], 0%; in [8], 0%. In addition, the “%Inh” value in assay [9] is recorded as 6%; in assay [10], 0%.

`COc1ccc(Nc2nccc(NCCNC(=O)c3cc4ccccc4s3)n2)cc1` [GSK1379896]: the “%Inh” value with RIOK1 is on record as 19%; in the assay with RIOK2, 0%; with RIOK3, 0%; in the assay with RIPK1 it was 0%; in the assay on RIPK2, 12%; with RIPK4 it was 0%. Further, the “%Inh” value with RIPK5 is given as 7%; in the assay with ROCK1, 13%; in the assay on ROCK2 it was 28%; in the assay with ROS1, 9%; in assay [1], 0%; in assay [2] it was 0%. Further, the “%Inh” value in assay [3] is reported as 3%; in assay [4], 0%; in assay [5] it was 0%; in assay [6] it was 0%; in assay [7] it was 0%; in assay [8], 23%. Moreover, the “%Inh” value in [9] and in assay [10] was 0% throughout.

Turning to `Cl.c1ccc(-c2ccc3c(Nc4ccc5[nH]ccc5c4)ccnc3c2)nc1` [GW440138], the “%Inh” value in the assay with RIOK1 turned out to be 4%; in the assay on RIOK2, 0%; with RIOK3 it was 0%; in the assay with RIPK1, 0%; with RIPK2, 78%; with RIPK4, 19%. Moreover, the “%Inh” value is reported as 0% in the assay with RIPK5; 23% in the assay with ROCK1; 43% with ROCK2; 0% in the assay on ROS1; 0% in assay [1]; 0% in [2]. For the same molecule, the “%Inh” value is 0% in assay [3]; 3% in assay [4]; 0% in assay [5]; 0% in [6]; 0% in assay [7]; 0% in assay [8]. Moreover, the “%Inh” value was 0% in [9] and 15% in [10].
